Source: PubChem BioAssay (Tox21)
Inconclusive results are not listed. The source made the active and inactive calls. Calls follow the shape of the dose curve; as a rule, active = well fitted curve in the direction sought with a large enough effect in the repeat runs; inconclusive = weak or mixed curves; inactive = no such curve, though single readings can be large; an effect the other way counts as inactive or inconclusive.

Assays:
[1] = biological target: Cytochrome P450 2D6 (Homo sapiens) (UniProt P10635); experiment: Cytochrome P450 Family 2 Subfamily D Member 6 (CYP2D6) small molecule antagonists: luciferase reporter qHTS assay (AID 1671196); also: nearly all actives have a fitted effect of over 50% in size; also: potency is read from the fitted curve at half-maximal effect; as to activity change, negative = inhibition: series mostly up to about 120 µM
Sequence of Cytochrome P450 2D6 (Homo sapiens) (P10635 whole entry, looked up): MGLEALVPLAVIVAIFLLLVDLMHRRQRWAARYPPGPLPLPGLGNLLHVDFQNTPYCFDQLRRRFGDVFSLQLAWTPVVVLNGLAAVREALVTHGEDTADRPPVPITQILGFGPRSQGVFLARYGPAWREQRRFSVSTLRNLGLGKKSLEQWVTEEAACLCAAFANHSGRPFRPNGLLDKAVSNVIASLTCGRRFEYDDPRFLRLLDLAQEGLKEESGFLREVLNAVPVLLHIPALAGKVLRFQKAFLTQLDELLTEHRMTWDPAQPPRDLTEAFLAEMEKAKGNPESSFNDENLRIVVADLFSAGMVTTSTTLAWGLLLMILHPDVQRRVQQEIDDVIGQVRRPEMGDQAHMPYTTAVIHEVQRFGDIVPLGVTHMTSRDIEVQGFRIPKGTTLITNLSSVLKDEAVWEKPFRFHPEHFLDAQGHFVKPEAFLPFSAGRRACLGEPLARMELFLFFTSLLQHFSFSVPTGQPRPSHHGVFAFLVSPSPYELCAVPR
Summary of the method: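 Inhibition of CYP2D6 was gauged by loss of luminescence, since light produced tracks the luciferin generated from a proluciferin substrate. A 10 min room-temperature preincubation preceded 1 h NADPH-supported turnover.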

[2] = biological target: Cytochrome P450 2C19 (Homo sapiens) (UniProt P33261); experiment: Cytochrome P450 Family 2 Subfamily C Member 19 (CYP2C19) small molecule antagonists: luciferase reporter qHTS assay (AID 1671197); also: nearly all actives have a fitted effect of over 65% in size; also: potency is read from the fitted curve at half-maximal effect; as to activity change, negative = inhibition: series mostly up to about 120 µM
Sequence of Cytochrome P450 2C19 (Homo sapiens) (P33261 whole entry, looked up): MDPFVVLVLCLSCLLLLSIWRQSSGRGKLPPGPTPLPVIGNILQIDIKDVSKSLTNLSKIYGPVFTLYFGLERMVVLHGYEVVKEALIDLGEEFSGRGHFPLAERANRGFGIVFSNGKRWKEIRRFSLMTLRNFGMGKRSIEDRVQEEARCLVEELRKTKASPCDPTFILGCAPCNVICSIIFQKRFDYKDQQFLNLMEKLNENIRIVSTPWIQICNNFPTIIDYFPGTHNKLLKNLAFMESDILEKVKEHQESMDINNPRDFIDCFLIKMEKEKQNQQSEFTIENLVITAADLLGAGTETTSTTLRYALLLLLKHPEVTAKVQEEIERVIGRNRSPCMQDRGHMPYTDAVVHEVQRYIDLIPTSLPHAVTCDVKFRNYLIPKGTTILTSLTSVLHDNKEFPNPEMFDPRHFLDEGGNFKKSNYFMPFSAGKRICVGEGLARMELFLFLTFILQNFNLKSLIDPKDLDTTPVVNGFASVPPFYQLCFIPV
Summary of the method: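 Luminescent readout of CYP2C19 activity: luciferin product detected 20 min after adding detection reagent. Before that, compound and enzyme-substrate mix preincubated 10 min at room temperature; NADPH-regenerating system started a 1 h, 37C reaction. Ketoconazole as positive control.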

[3] = biological target: Cytochrome P450 2C9 (Homo sapiens) (UniProt P11712); experiment: Cytochrome P450 Family 2 Subfamily C Member 9 (CYP2C9) small molecule antagonists: luciferase reporter qHTS assay (AID 1671198); also: nearly all actives have a fitted effect of over 50% in size; also: potency is read from the fitted curve at half-maximal effect; as to activity change, negative = inhibition: series mostly up to about 120 µM
Sequence of Cytochrome P450 2C9 (Homo sapiens) (P11712 whole entry, looked up): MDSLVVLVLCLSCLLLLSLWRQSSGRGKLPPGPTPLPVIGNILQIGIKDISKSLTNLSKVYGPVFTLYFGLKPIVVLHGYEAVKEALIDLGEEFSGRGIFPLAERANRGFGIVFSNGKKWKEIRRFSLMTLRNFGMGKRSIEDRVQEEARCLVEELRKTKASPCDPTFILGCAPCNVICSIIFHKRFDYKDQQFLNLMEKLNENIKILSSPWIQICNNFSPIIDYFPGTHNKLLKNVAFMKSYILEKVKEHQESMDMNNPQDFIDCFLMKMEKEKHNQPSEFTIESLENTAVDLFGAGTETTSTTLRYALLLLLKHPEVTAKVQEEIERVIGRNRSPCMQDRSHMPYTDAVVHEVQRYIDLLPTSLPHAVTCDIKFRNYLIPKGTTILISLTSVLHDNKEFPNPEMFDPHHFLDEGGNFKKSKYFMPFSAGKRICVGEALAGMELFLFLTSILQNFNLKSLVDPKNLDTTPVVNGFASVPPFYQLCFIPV
Summary of the method: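 P450-Glo proluciferin substrate with CYP2C9 enzyme; 10 min RT preincubation, then NADPH regeneration 1 h at 37C; luciferin detection reagent 20 min RT, luminescence in relative luminescence units.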

[4] = biological target: Cytochrome P450 1A2 (Homo sapiens) (UniProt P05177); experiment: Cytochrome P450 Family 1 Subfamily A Member 2 (CYP1A2) small molecule antagonists: luciferase reporter qHTS assay (AID 1671199); also: nearly all actives have a fitted effect of over 50% in size; also: potency is read from the fitted curve at half-maximal effect; as to activity change, negative = inhibition: series mostly up to about 120 µM
Sequence of Cytochrome P450 1A2 (Homo sapiens) (P05177 whole entry, looked up): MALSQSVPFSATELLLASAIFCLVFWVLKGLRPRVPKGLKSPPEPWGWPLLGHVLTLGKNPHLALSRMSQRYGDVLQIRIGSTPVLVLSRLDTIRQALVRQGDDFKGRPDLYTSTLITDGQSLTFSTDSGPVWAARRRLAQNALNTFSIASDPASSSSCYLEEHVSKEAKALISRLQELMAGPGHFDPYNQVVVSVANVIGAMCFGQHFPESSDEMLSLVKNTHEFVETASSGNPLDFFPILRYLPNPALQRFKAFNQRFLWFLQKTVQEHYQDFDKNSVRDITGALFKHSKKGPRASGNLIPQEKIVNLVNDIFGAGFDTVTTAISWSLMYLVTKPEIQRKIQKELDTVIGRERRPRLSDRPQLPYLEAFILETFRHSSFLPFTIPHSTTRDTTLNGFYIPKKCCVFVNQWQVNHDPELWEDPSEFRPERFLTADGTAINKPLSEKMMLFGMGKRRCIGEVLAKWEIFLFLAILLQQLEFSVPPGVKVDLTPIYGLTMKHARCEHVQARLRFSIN
Summary of the method: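 Signal from luciferin formed by CYP1A2 from a proluciferin substrate is read as luminescence, expressed in relative luminescence units. Compounds sit with enzyme 10 min, NADPH-driven reaction runs 1 h, all at room temperature.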

[5] = biological target: Voltage-gated inwardly rectifying potassium channel KCNH2 (Homo sapiens) (UniProt Q12809); experiment: Human Ether-a-go-go-Related Gene (hERG) channel small molecule antagonists: fluorescence cell-based qHTS assay (AID 1671200);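 also: hERG-expressing U2OS cells given a thallium stimulus after FluxOR II dye loading; series mostly up to about 77 µM; nearly all actives have a fitted effect of over 50% in size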
Sequence of Voltage-gated inwardly rectifying potassium channel KCNH2 (Homo sapiens) (Q12809 whole entry, looked up): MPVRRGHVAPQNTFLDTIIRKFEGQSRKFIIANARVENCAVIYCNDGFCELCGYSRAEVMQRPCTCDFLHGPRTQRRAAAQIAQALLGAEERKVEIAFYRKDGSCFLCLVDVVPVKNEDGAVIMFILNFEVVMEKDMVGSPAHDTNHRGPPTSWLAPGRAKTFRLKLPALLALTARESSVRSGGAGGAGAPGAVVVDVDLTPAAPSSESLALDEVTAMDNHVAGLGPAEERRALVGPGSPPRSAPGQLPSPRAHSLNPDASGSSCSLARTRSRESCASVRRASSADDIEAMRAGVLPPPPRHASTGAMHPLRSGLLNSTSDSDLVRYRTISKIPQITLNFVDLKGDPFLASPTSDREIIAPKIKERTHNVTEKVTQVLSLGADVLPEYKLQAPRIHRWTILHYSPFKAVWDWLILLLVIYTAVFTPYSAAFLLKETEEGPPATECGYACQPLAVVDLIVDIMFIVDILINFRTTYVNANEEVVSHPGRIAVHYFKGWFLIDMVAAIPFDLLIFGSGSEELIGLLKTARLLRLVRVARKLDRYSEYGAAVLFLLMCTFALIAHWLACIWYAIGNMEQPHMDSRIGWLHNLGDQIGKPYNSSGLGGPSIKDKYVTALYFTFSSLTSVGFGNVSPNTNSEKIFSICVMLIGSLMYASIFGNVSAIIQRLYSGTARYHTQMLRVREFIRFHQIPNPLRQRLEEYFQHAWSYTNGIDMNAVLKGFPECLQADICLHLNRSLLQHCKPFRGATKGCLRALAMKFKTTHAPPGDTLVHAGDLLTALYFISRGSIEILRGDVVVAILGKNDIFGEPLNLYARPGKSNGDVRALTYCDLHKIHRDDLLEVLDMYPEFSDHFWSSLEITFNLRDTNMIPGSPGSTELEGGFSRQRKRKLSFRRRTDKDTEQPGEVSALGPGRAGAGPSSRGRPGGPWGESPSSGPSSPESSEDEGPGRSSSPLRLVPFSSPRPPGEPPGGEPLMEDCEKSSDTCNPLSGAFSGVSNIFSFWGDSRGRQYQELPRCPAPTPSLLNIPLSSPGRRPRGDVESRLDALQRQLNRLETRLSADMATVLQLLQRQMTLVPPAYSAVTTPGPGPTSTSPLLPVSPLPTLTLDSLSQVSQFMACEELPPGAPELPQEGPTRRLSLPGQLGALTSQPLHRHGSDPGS
Summary of the method: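 Fluorescence at 540 nm emission (480 nm excitation) was recorded kinetically for 2 min at 1-second intervals once the thallium-containing stimulus reached cells previously loaded with FluxOR II dye.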

[6] = biological target: Cytochrome P450 3A4 (Homo sapiens) (UniProt P08684); experiment: Cytochrome P450 Family 3 Subfamily A Member 4 (CYP3A4) small molecule antagonists: luciferase reporter qHTS assay (AID 1671201); also: nearly all actives have a fitted effect of over 50% in size; also: potency is read from the fitted curve at half-maximal effect; as to activity change, negative = inhibition: series mostly up to about 120 µM
Sequence of Cytochrome P450 3A4 (Homo sapiens) (P08684 whole entry, looked up): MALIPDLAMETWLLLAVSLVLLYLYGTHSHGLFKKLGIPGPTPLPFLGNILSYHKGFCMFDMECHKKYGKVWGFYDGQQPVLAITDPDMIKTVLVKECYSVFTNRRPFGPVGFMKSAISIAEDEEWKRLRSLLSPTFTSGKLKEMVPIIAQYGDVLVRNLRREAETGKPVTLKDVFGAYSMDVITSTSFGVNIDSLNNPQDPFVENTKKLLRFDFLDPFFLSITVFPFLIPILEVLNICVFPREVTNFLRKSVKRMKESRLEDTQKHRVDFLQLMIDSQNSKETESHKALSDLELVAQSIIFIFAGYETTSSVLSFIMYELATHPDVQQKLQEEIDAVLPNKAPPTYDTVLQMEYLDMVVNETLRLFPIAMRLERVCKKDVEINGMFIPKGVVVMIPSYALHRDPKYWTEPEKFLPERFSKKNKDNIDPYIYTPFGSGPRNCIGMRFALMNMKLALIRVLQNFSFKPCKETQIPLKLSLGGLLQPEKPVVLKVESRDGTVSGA
Summary of the method: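 qHTS, 1536-well. CYP3A4 + proluciferin substrate, cpd 10 min RT → NADPH regen 1 h RT → detection reagent 20 min → luminescence (RLU). Ketoconazole positive control.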
% is scaled to controls: 0 for no effect and ±100 for the full control effect.

c1cc(CN2CCCCC2)cc(OCCCNc2nc3ccccc3s2)c1
active: Potency [1] 3.89 µM
inactive: Potency [2] | Potency [3] | Potency [4]

CCC(=O)c1cccc(Cl)c1
inactive: Potency [1] | Potency [2] | Potency [3] | Potency [4]

CCCCCCCCCCCl
active: Potency [4] 32.2 µM
inactive: Potency [1] | Potency [2] | Potency [3] | Potency [5] | Potency [6]

C[N+](C)(C)CC[N+]1(C)Cc2c(Cl)c(Cl)c(Cl)c(Cl)c2C1
inactive: Potency [2] | Potency [3] | Potency [4] | Potency [5] | Potency [6]
active: Potency [1] 1.55 µM

Cc1nccn1CC1CCc2c(c3ccccc3n2C)C1=O (stereo unspecified)
inactive: Potency [2] | Potency [3]
active: Potency [1] 17.4 µM

NC(N)=NS(=O)(=O)c1ccc(N)cc1
inactive: Potency [1] | Potency [2] | Potency [3] | Potency [4] | Potency [5]

Fc1ccccc1-c1ccccc1
active: Potency [4] 40.8 µM
inactive: Potency [1] | Potency [2] | Potency [3] | Potency [5] | Potency [6]

FC(F)(F)C(F)(F)C(F)(F)C(F)(F)C(F)(F)C(F)(F)C(F)(F)C(F)(F)C(F)(F)C(F)(F)F
inactive: activity change, negative = inhibition [1] -5% [at 10.5 µM] | activity change, negative = inhibition [2] -6.18% [at 10.5 µM] | activity change, negative = inhibition [3] -5.26% [at 10.5 µM] | activity change, negative = inhibition [4] -15.3% [at 10.5 µM] | activity change, negative = inhibition [5] 1.96% [at 6.97 µM] | activity change, negative = inhibition [6] -3.38% [at 10.5 µM]

CCCC(C)C(=O)O (stereo unspecified)
active: Potency [1] 34.2 µM | Potency [2] 34.2 µM | Potency [3] 54.1 µM | Potency [4] 68.2 µM
inactive: Potency [5]

CC(C)CCCC(C)CCCC(C)CCCCC(C)CCCC(C)CCCC(C)C (stereo unspecified)
inactive: Potency [1] | Potency [2] | Potency [3] | Potency [4] | Potency [5] | Potency [6]

C1CCCCCCCCCCC1
inactive: activity change, negative = inhibition [1] -0.464% [at 23.6 µM] | activity change, negative = inhibition [2] -20.8% [at 23.6 µM] | activity change, negative = inhibition [3] -1.08% [at 23.6 µM] | Potency [4] | activity change, negative = inhibition [5] -1.65% [at 15.8 µM]

CCN1CCN(c2cc3c(cc2F)c(=O)c(C(=O)O)cn3C2CC2)CC1
inactive: Potency [1] | Potency [2] | Potency [3] | Potency [4] | Potency [5]

CC(C)[C@H](N)C(=O)OCCOCn1cnc2c(=O)[nH]c(N)nc21
inactive: Potency [1] | Potency [2] | Potency [3] | Potency [4] | Potency [5]

C[C@H]1O[C@@H](n2cc(F)c(=O)[nH]c2=O)[C@H](O)[C@@H]1O
inactive: Potency [1] | Potency [2] | Potency [3] | Potency [4] | Potency [5] | Potency [6]

CC(=O)c1ccc(C)cc1
inactive: Potency [1] | Potency [2] | Potency [3] | Potency [4]

O=c1[nH]c2ccccc2c(=O)n1CCCl
active: Potency [4] 5.49 µM
inactive: Potency [1] | Potency [2] | Potency [3] | Potency [5] | Potency [6]

COc1cccc(OC)c1
inactive: Potency [1] | Potency [2] | Potency [3] | Potency [4] | Potency [5]

Cc1cc(C)c(NC(=O)CN(CC(=O)O)CC(=O)O)c(C)c1Br
inactive: Potency [1] | Potency [2] | Potency [3] | Potency [4] | Potency [5]

CC(=O)N[C@@H](CCC(N)=O)C(=O)O
inactive: Potency [1] | Potency [2] | Potency [3] | Potency [4] | Potency [5]

C=CCOc1nc(OCC=C)nc(OCC=C)n1
inactive: Potency [5]
active: Potency [1] 39.9 µM | Potency [2] 1.78 µM | Potency [3] 15.9 µM | Potency [4] 6.33 µM | Potency [6] 12.6 µM

CCCCNc1ccccc1
inactive: Potency [1] | Potency [2] | Potency [3] | Potency [4] | Potency [5]

Nc1ccn(C2CO[C@H](CO)O2)c(=O)n1 (stereo partly specified)
inactive: Potency [1] | Potency [2] | Potency [3] | Potency [4] | Potency [5] | Potency [6]

NC1CCN(c2cccc(Cl)n2)CC1
inactive: Potency [2] | Potency [3]
active: Potency [1] 1.23 µM

CC(C)c1ccc2oc3nc(N)c(C(=O)O)cc3c(=O)c2c1
inactive: Potency [5]
active: Potency [1] 15.5 µM | Potency [2] 15.5 µM | Potency [3] 13.8 µM | Potency [4] 17.4 µM

OCCCCCCO
inactive: Potency [5]
active: Potency [1] 36 µM | Potency [2] 12.8 µM | Potency [3] 40.4 µM | Potency [4] 40.4 µM

NC(CS)C(=O)O (stereo unspecified)
active: Potency [4] 17.4 µM
inactive: Potency [1] | Potency [2] | Potency [3] | Potency [5] | Potency [6]

CNc1ncnc2nc[nH]c12
inactive: Potency [1] | Potency [2] | Potency [3] | Potency [4] | Potency [5] | Potency [6]

CCCCOCC(C)OCC(C)O (stereo unspecified)
inactive: Potency [2] | Potency [3] | Potency [4] | Potency [5] | Potency [6]
active: Potency [1] 29 µM

CC(O)CN(CCCN(C)C)CCCN(C)C (stereo unspecified)
inactive: Potency [1] | Potency [2] | Potency [3] | Potency [4] | Potency [5] | Potency [6]

C=C(C)C(=O)OCCCCCCCCCCCCCCCCCC
inactive: activity change, negative = inhibition [1] 2.34% [at 23.6 µM] | activity change, negative = inhibition [2] -16.6% [at 23.6 µM] | activity change, negative = inhibition [3] -1.15% [at 23.6 µM] | Potency [4] | activity change, negative = inhibition [5] -0.193% [at 15.8 µM]
